Inconclusive results are not listed. The source made the active and inactive calls. How the source made its calls, unless noted: active means hit-call score of the fitted dose curve at least 0.9, where 1 is the maximum; inactive means score below 0.9.
Key:
[1] = read-out: Signal transducer and activator of transcription 3 (Homo sapiens) (UniProt P40763); test: LTEA_HepaRG_STAT3: Life Technologies and Expression Analysis (LTEA) Assay for Signal transducer and activator of transcription (STAT3) using HepaRG (AID 2283529); conditions: mRNA level, 48 h; actives raise or lower the signal
Method in brief: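 Differentiated HepaRG cells, serum-free induction medium, dosed 48 h in duplicate, 8 half-log concentrations from 100 uM in 0.5% DMSO. STAT3 mRNA by qRT-PCR, normalised to ACTB, GAPDH, POLR2A; bidirectional fit versus DMSO.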

[2] = read-out: solute carrier (SLCO1B1), SLCO1B1 (gene 10599); test: LTEA_HepaRG_SLCO1B1: Life Technologies and Expression Analysis (LTEA) Assay for solute carrier (SLCO1B1) using HepaRG (AID 2283530); conditions: mRNA level, 48 h; actives raise or lower the signal
Method in brief: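 SLCO1B1 transcript levels were quantified by TaqMan qRT-PCR using three housekeeping genes for normalization. This followed 48 h chemical exposure (100 uM top, half-log, 8 points, 0.5% DMSO) of HepaRG liver cells, with gain or loss fitted relative to DMSO.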

[3] = read-out: sulfotransferase 2A1 (SULT2A1), SULT2A1 (gene 6822); test: LTEA_HepaRG_SULT2A1: Life Technologies and Expression Analysis (LTEA) Assay for sulfotransferase 2A1 (SULT2A1) using HepaRG (AID 2283531); conditions: mRNA level, 48 h; actives raise or lower the signal
Method in brief: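 Expression change of SULT2A1, by qRT-PCR with three housekeeping-gene normalization, was scored bidirectionally versus DMSO. Cells: differentiated HepaRG, dosed in duplicate for 48 h across 8 points, highest 100 µM, half-log dilution, 0.5% DMSO.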

[4] = read-out: Transforming Growth Factor (TGFA), TGFA (gene 7039); test: LTEA_HepaRG_TGFA: Life Technologies and Expression Analysis (LTEA) Assay for Transforming Growth Factor (TGFA) using HepaRG (AID 2283532); conditions: mRNA level, 48 h; actives raise or lower the signal
Method in brief: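 Differentiated HepaRG cells exposed 48 hours in serum-free induction medium, 0.5% DMSO vehicle, 8-point half-log series from 100 uM, in duplicate. TGFA mRNA by TaqMan qRT-PCR, normalised to ACTB, GAPDH, POLR2A; bidirectional fit versus DMSO.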

[5] = read-out: Transforming Growth Factor (TGFB1), TGFB1 (gene 7040); test: LTEA_HepaRG_TGFB1: Life Technologies and Expression Analysis (LTEA) Assay for Transforming Growth Factor (TGFB1) Transporter using HepaRG (AID 2283533); conditions: mRNA level, 48 h; actives raise or lower the signal
Method in brief: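 TGFB1 transcript measured by qRT-PCR with normalisation to three housekeeping genes (ACTB, GAPDH, POLR2A); human HepaRG line treated in duplicate for 48 hr with an 8-point series topping at 100 uM, 0.5% DMSO vehicle, bidirectionally fitted.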

TIMP1, TIMP1 (gene 7076) = test: LTEA_HepaRG_TIMP1: Life Technologies and Expression Analysis (LTEA) Assay for TIMP1 using HepaRG (AID 2283534); conditions: mRNA level, 48 h; actives raise or lower the signal
Method in brief: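 Bidirectional change in TIMP1 transcript versus 0.5% DMSO, measured by TaqMan qRT-PCR with three housekeeping genes for normalization. HepaRG human liver cells dosed 48 h in duplicate, top concentration 100 uM with half-log dilutions.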

[6] = read-out: Tumor necrosis factor receptor 1 (TNFRSF1A), TNFRSF1A (gene 7132); test: LTEA_HepaRG_TNFRSF1A: Life Technologies and Expression Analysis (LTEA) Assay for Tumor necrosis factor receptor 1 (TNFRSF1A) using HepaRG (AID 2283535); conditions: mRNA level, 48 h; actives raise or lower the signal
Method in brief: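 mRNA measured by qRT-PCR (TaqMan, Fluidigm arrays) against ACTB/GAPDH/POLR2A housekeepers after 48 h chemical exposure of HepaRG cells. Top concentration 100 uM, half-log 8-point series, duplicates; vehicle 0.5% DMSO, both fit directions.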

[7] = read-out: Thyroid Hormone Responsive (THRSP), THRSP (gene 7069); test: LTEA_HepaRG_THRSP: Life Technologies and Expression Analysis (LTEA) Assay for Thyroid Hormone Responsive (THRSP) using HepaRG (AID 2283536); conditions: mRNA level, 48 h; actives raise or lower the signal
Method in brief: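 Differentiated HepaRG cells treated 48 h in serum-free induction medium with 8 half-log concentrations up to 100 uM (0.5% DMSO), duplicates. THRSP mRNA by TaqMan qRT-PCR normalised to ACTB, GAPDH, POLR2A; bidirectional fit versus DMSO.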

[8] = read-out: UDP glucuronosyltransferase (UGT1A1), UGT1A1 (gene 54658); test: LTEA_HepaRG_UGT1A1: Life Technologies and Expression Analysis (LTEA) Assay for UDP glucuronosyltransferase (UGT1A1) using HepaRG (AID 2283538); conditions: mRNA level, 48 h; actives raise or lower the signal
Method in brief: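 HepaRG cells, 0.5% DMSO vehicle, 48 h exposure in serum-free induction medium to 8-point half-log series topping at 100 uM, in duplicate. UGT1A1 mRNA by Fluidigm qRT-PCR, normalized to ACTB/GAPDH/POLR2A; bidirectional fit versus DMSO.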

[9] = read-out: X-box binding protein 1 (XBP1), XBP1 (gene 7494); test: LTEA_HepaRG_XBP1: Life Technologies and Expression Analysis (LTEA) Assay for X-box binding protein 1 (XBP1) using HepaRG (AID 2283540); conditions: mRNA level, 48 h; actives raise or lower the signal
Method in brief: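 XBP1 transcript by qRT-PCR (housekeeping-normalized: ACTB, GAPDH, POLR2A) after 48 h chemical treatment of HepaRG cells, 8-point half-log series topping at 100 uM, vehicle 0.5% DMSO. Gain and loss of signal fitted relative to DMSO.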

[10] = LTEA_HepaRG_LDH_cytotoxicity: Cytotoxicity Assessment in the Life Technologies and Expression Analysis (LTEA) Assay (AID 2283563; active means hit-call score of the fitted dose curve at least 0.9, where 1 is the maximum)
Method in brief: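 LDH release into culture medium read after 48 h chemical treatment of HepaRG cells. Duplicate wells, eight-point half-log series topping at 100 uM, 0.5% DMSO vehicle and baseline.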

[11] = ATG_XTT_Cytotoxicity: Cytotoxicity Assessment in the Attagene TRANS-FACTORIAL HepG2 Assay (AID 2283584; active means hit-call score of the fitted dose curve at least 0.9, where 1 is the maximum)
Method in brief: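 Viability endpoint from XTT after 24 h chemical exposure of reporter-transfected human HepG2 liver cells; signal loss fitted relative to DMSO negative control.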

[12] = TOX21_p53_BLA_p2_viability: Viability Assessment in the Tox21 HCT-116 p53 Agonism Beta-lactamase Assay, Phase 2 (AID 2283591; active means hit-call score of the fitted dose curve at least 0.9, where 1 is the maximum;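 further: compound exposure lasted 16 h at 37 °C; actives lower the ATP signal meaning cytotoxicity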)
Method in brief: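 HCT116 p53-bla cells, 4000/well, dosed after 5 h plating (217-fold dilution of DMSO stocks) and incubated 16 h at 37C. Viability taken as cellular ATP by CellTiter-Glo luminescence after 30 min RT; signal loss marks cytotoxicity.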

[13] = target: Cellular tumor antigen p53 (Homo sapiens) (UniProt P04637); test: TOX21_p53_BLA_p3_ratio: Tox21 HCT-116 p53 Agonism Beta-lactamase Assay, Ratio, Phase 3 (AID 2283596; active means hit-call score of the fitted dose curve at least 0.9, where 1 is the maximum)
Method in brief: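 HCT116 p53-bla cells (4000/well) given compound in DMSO (217-fold dilution) after 5 h, incubated 16 h at 37C. CCF4-AM substrate 2 h at room temperature; 460/530 nm emission ratio, gain fitted against DMSO.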

[14] = read-out: succinate dehydrogenase complex iron sulfur subunit B (SDHB), SDHB (gene 6390); test: LTEA_HepaRG_SDHB: Life Technologies and Expression Analysis (LTEA) Assay for succinate dehydrogenase complex iron sulfur subunit B (SDHB) using HepaRG (AID 2283528); conditions: mRNA level, 48 h; actives raise or lower the signal
Method in brief: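 SDHB transcript level read by TaqMan qRT-PCR, housekeeping-normalised (ACTB, GAPDH, POLR2A), after 48 h chemical treatment of plated HepaRG cells; eight concentrations top 100 uM, half-log steps, 0.5% DMSO, duplicates; fitted both directions against DMSO.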

[15] = target: Cellular tumor antigen p53 (Homo sapiens) (UniProt P04637); test: TOX21_p53_BLA_p2_ratio: Tox21 HCT-116 p53 Agonism Beta-lactamase Assay, Ratio, Phase 2 (AID 2283592; active means hit-call score of the fitted dose curve at least 0.9, where 1 is the maximum)
Method in brief: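 Gain-of-signal p53 agonism was scored from the beta-lactamase FRET ratio (460/530 nm, 405 nm excitation) in HCT116 cells treated 16 h at 37C, 5% CO2, with DMSO serving as negative control and baseline.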

[16] = TOX21_p53_BLA_p4_viability: Viability Assessment in the Tox21 HCT-116 p53 Agonism Beta-lactamase Assay, Phase 4 (AID 2283597; active means hit-call score of the fitted dose curve at least 0.9, where 1 is the maximum;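 further: hits lower the luminescence signal meaning cytotoxicity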)
Method in brief: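 Following a 16 h exposure at 37C, the treated HCT116 wells were first read for the FRET ratio. They were then lysed with CellTiter-Glo, and ATP luminescence was recorded after 30 min at room temperature.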

[17] = TOX21_p53_BLA_p3_viability: Viability Assessment in the Tox21 HCT-116 p53 Agonism Beta-lactamase Assay, Phase 3 (AID 2283593; active means hit-call score of the fitted dose curve at least 0.9, where 1 is the maximum;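 further: cells exposed to compound for 16 h before reading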)
Method in brief: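 HCT116 cells, 4000/well, dosed 5 h after plating by pin transfer (217-fold dilution from DMSO stock) and incubated 16 h at 37C, 5% CO2. Viability read as ATP luminescence with CellTiter-Glo after 30 min at room temperature.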

Signal transducer and activator of transcription 3 (Homo sapiens), sequence (P40763 whole entry, looked up): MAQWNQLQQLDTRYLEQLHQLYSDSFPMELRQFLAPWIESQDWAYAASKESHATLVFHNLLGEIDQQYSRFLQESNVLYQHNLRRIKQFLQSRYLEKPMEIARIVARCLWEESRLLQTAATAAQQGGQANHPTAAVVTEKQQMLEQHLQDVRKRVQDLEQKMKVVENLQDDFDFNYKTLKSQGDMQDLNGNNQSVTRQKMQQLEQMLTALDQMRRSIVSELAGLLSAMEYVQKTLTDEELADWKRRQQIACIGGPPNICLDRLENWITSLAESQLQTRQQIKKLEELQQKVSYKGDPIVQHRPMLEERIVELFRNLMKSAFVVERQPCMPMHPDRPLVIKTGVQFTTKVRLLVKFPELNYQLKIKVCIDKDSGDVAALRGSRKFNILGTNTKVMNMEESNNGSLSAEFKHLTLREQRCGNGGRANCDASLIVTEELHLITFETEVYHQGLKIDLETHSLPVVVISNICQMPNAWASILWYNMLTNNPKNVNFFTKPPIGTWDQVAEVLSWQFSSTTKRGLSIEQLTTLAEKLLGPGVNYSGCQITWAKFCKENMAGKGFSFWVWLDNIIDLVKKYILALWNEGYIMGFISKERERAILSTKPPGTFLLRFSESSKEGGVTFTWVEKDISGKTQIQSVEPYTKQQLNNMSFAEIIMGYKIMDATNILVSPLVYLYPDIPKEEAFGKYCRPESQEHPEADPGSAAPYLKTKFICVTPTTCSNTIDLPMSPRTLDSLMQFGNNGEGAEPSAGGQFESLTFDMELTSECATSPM
Cellular tumor antigen p53 (Homo sapiens), sequence (P04637 whole entry, looked up): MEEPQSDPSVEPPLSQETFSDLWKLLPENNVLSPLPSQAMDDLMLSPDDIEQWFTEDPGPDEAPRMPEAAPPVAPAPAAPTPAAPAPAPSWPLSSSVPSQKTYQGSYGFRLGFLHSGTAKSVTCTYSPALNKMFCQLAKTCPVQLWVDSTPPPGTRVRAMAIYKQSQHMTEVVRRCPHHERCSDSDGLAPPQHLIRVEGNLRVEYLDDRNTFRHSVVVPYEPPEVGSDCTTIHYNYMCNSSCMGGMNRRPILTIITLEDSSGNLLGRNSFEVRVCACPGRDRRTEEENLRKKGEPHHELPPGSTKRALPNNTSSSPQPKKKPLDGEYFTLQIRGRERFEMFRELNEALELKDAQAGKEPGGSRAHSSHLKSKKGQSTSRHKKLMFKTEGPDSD

C=CCOC(=O)c1ccccc1C(=O)OCC=C
outcome [1]: inactive | outcome [2]: inactive | outcome [3]: inactive | outcome [4]: inactive | outcome [5]: inactive | outcome (TIMP1, TIMP1 (gene 7076)): inactive | outcome [6]: inactive | outcome [7]: inactive | outcome [8]: inactive | outcome [9]: inactive | outcome [10]: inactive | outcome [11]: inactive | outcome [12]: inactive | outcome [13]: inactive

CCCCCCCCCCCCCO
outcome [14]: inactive | outcome [1]: inactive | outcome [2]: inactive | outcome [4]: inactive | outcome (TIMP1, TIMP1 (gene 7076)): inactive | outcome [6]: inactive | outcome [7]: inactive | outcome [8]: inactive | outcome [9]: inactive | outcome [10]: inactive | outcome [11]: inactive | outcome [15]: inactive | outcome [13]: inactive | outcome [16]: inactive

C=CCc1ccc(O)c(OC)c1
outcome [1]: inactive | outcome [2]: inactive | outcome [3]: inactive | outcome [4]: inactive | outcome [5]: inactive | outcome (TIMP1, TIMP1 (gene 7076)): inactive | outcome [6]: inactive | outcome [7]: inactive | outcome [8]: inactive | outcome [9]: inactive | outcome [10]: inactive | outcome [12]: inactive | outcome [17]: inactive | outcome [13]: inactive

CC(C)c1ccc(C(=O)N=C(N)N)cc1S(C)(=O)=O
outcome [1]: inactive | outcome [2]: inactive | outcome [3]: inactive | AC50 [4]: 0.555 µM (active) | AC50 [5]: 0.403 µM (active) | outcome (TIMP1, TIMP1 (gene 7076)): inactive | AC50 [6]: 0.337 µM (active) | AC50 [7]: 37.2 µM (active) | AC50 [8]: 10.2 µM (active) | AC50 [9]: 0.288 µM (active) | outcome [10]: inactive | outcome [15]: inactive | outcome [17]: inactive | outcome [16]: inactive

— PubChem BioAssay (EPA / NIEHS)
